# Screens (PubChem BioAssay)
# FMDV inh = antivirals against foot and mouth disease virus; Potency, µM (top dose mostly 57.9 µM), actives largely listed as inhibitors; actives 1.2% (n = 410,000); AID 1159524; FMDV antiviral cell-based qHTS; calls by dose curve; tested in HEK293T cells; further: read-out not given here; nearly all actives have a fitted effect of over 45% in size
# Lassa entry inh = inhibitors of Lassa virus binding or cell entry; AID 540256; actives 1.2% (n = 300,000); Potency, µM (doses to about 37.9 µM), usual class: inhibitors; Lassa virus pseudotype entry inhibition, cell reporter; calls by dose curve; tested in HEK293 cells; further: nearly all actives have a fitted effect of over 50% in size
# Vaccinia Venus = inhibitors of vaccinia virus (Venus reporter). Vaccinia virus Venus reporter expression, fluorescence. Potency, µM (highest dose often 36.5 µM), hits mostly inhibitors. actives 0.46% (n = 330,000). AID 720580; calls by dose curve; tested in A549 cells; further: nearly all actives have a fitted effect of over 30% in size
# Marburg entry inh = inhibitors of Marburg virus binding or cell entry; AID 540276; Potency, µM (top dose mostly 37.8 µM), actives largely listed as inhibitors; actives 1.8% (n = 300,000); Marburg virus pseudotyped entry inhibition, cell reporter; calls by dose curve; tested in HEK293 cells
# VACV mCherry inh = inhibitors of vaccinia virus infection (mCherry reporter signal) | Vaccinia virus mCherry reporter infection, fluorescence | actives 0.63% (n = 310,000) | Potency, µM (highest dose often 36.5 µM), actives largely listed as inhibitors; calls by dose curve; tested in A549 cells; further: nearly all actives have a fitted effect of over 35% in size
# HCV inhibitor = HCV inhibition; Huh7.5.1 HCVcc-Cre infection, luciferase reporter, 44 h; Potency, µM (series often up to 41.8 µM), hits mostly inhibitors; actives 3.4% (n = 340,000); active means well fitted inhibition curve with a large enough effect; inconclusive means small, poorly fitted or top-dose-only effect, or another doubt; inactive means no such curve, though single readings can be large or run the other way
#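 Infectious HCVcc-Cre (~0.5 moi) was added to cells just after compound, with cells seeded 4 h earlier at 1,000 per well. Luciferase activity after 44 h culture reported infection; substrate was incubated 15 min at room temperature before reading.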
# A number is an active result; - = inactive; ? = inconclusive; . = no result given. Sampled rows, rich in hits. Any-hit rate of the full collection: about 5.3%.
SMILES,FMDV inh,Lassa entry inh,Vaccinia Venus,Marburg entry inh,VACV mCherry inh,HCV inhibitor
Cc1nn(C(C)(C)C)c(C)c1/C=N/OC(=O)Nc1ccc(Cl)c(Cl)c1,0.32µM,.,.,.,.,-
Cc1ccc(C2C3=C(CC(C)(C)CC3=O)NC3=C2C(=O)c2ccccc23)cc1 (centres undefined),-,?,?,?,-,?
O=C(c1ccc2ncsc2c1)N1CCN(c2ccccc2Cl)CC1,-,?,-,?,-,-
CCOC(=O)N1CCC(Nc2c(N3CCN(c4cc(Cl)ccc4C)CC3)c(=O)c2=O)CC1,-,.,-,.,-,10µM
CC(=O)Nc1ccc(NC(=O)c2ccc(OCc3c(C)noc3C)cc2)cc1,-,-,-,-,-,-
COc1ccccc1N(CC(=O)NCCSCc1ccc(C)cc1)S(=O)(=O)c1ccccc1,?,.,.,.,.,12.6µM
c1ccc(C(NCCNC(c2ccccc2)c2ccccc2)c2ccccc2)cc1,-,?,.,8.2µM,.,?
COc1ccc(NC(=O)c2cn(-c3ccccc3)nc2-c2ccc(C)cc2)cc1,-,-,-,.,-,.
Cc1ccc(Nc2nc(N)nc(CN3CCN(Cc4ccc5c(c4)OCO5)CC3)n2)cc1Cl,?,-,.,?,.,32µM
C=C1C=C(C(F)F)n2ncc(C(=O)NCc3ccc(OC)cc3)c2N1,.,.,-,.,-,.
COC(=O)C1=C(c2ccc(-c3ccccc3)c(F)c2)C[C@@H]2CC[C@H]1N2C(=O)N1CCCC1,-,.,?,.,22.4µM,2.82µM
COc1cc(C2C(C#N)=C(N)N(c3ccc(F)cc3)C3=C2S(=O)(=O)CC3)ccc1O (centres undefined),-,-,-,-,-,-
O=C1NC(=O)C(Cc2ccccc2)(C2CCN(Cc3cccn3-c3cccnc3)CC2)N1 (centres undefined),-,.,-,.,-,.
CCN1C(=O)[C@@H]2[C@H]3[C@H](O)[C@H](O)CC(=NO[C@@H](C)c4cc(-c5c(C)cc(C)cc5C)no4)[C@@H]3CC[C@H]2C1=O,.,.,.,-,.,.
O=C1CCNc2cc3ccccc3cc21,-,-,?,-,22µM,-
CC(=O)Nc1ccc2nc(C3CC3)n(Cc3ccc(Cl)cc3)c(=O)c2c1,-,.,.,.,.,?
O=C(CCl)N(c1ccccc1)c1c[nH]c2ccccc12,?,?,?,?,?,1.3µM
CC1C=CC(C(C2C(=O)CC(C)(C)CC2=O)C2C(=O)CC(C)(C)CC2=O)S1 (centres undefined),.,.,.,-,.,.
CCOc1ccc(-c2cccc(NS(=O)(=O)c3ccccc3C(F)(F)F)c2)nn1,-,-,-,.,-,.
CSc1nc(N2CCOCC2)c2c3c(sc2n1)CCC3,-,-,-,?,.,11µM
Cc1cc(N2CCOCC2)n2nc(C)c(-c3ccccc3)c2n1,?,-,?,-,.,11µM
CCN(CC)CCN1C(=O)c2cccc3cc(N)cc(c23)C1=O,?,-,?,10µM,?,-
O=C(CCn1c(=O)c2ccccc2n(CC(=O)Nc2ccc(F)cc2)c1=O)NCCc1ccccc1,-,-,-,-,-,.
CC1(C(=O)NCc2ccccc2)CN(S(C)(=O)=O)CC(=O)N1Cc1cccs1 (centres undefined),-,.,-,.,-,.
COC(=O)c1ccc(OCCOc2ccccc2)cc1,-,-,-,?,.,-
SMILES,FMDV inh,Lassa entry inh,Vaccinia Venus,Marburg entry inh,VACV mCherry inh,HCV inhibitor
CC(C)COc1ccc(CNC(=S)Nc2ccccc2)cc1Cl,-,-,-,?,-,10µM
COC(=O)[C@@H]1CC[C@H](C)[C@@H](c2ccc(C)cc2)N1C(=O)c1ccc(C=NOC[C@H]2O[C@H](c3ccccc3)C=C[C@H]2Oc2ccc(OC)cc2)cc1,.,.,.,-,.,.
COc1cccc(-c2nccc(-n3ccnc3)n2)c1,-,.,-,.,-,.
COC(=O)c1c(NC(=O)c2ccc(C)o2)sc2c1CCCCC2,-,?,-,-,-,11µM
COc1ccc(CCN(C)CCCN2CCc3cc(OC)c(OC)cc3CC2=O)cc1OC,-,.,.,.,.,.
Cc1cc(Br)ccc1NC(=O)c1sc2ncnc(N3CCN(c4ccccn4)CC3)c2c1C,-,?,-,?,-,?
CCN(Cc1ccccc1)c1ccc(/C=N/N=C(N)N)cc1,?,8.2µM,11µM,6.5µM,?,?
CC(C)(C)c1cc(C(=O)NN)n(Cc2ccc(F)cc2)n1,-,.,.,.,.,?
Cc1cccc(C)c1NC(=O)C1(C)CSCC(=O)N1CCc1ccccc1F (centres undefined),-,.,-,.,-,.
Cc1cc(=O)oc2cc(OCC(=O)N3CCN(C(=O)C4COc5ccccc5O4)CC3)ccc12 (centres undefined),?,.,.,.,.,17.8µM
COc1ccc(NC(=O)c2cc(-c3ccccc3)nc3c2cnn3C(C)C)cc1,39.8µM,.,.,.,.,-
CN(C)c1ccc(CNC(=O)c2sc3ncccc3c2-n2cccc2)cc1,-,?,-,.,-,.
